Growth inhibition call data for 72 compounds are collected here from the antibiotic and cytotoxicity screens of Wong et al. (2023).

Structures are written as SMILES. In all, about 39,000 compounds went through this assay and about 500 (1.3%) were called active. The full list was thinned out, with actives kept by preference.

The test system of the assay is S. aureus RN4220. Kind of assay: growth inhibition call (relative growth <= 0.2). The settings on record: 50 µM.
Take `Cn1c(=O)sn(-c2ccccc2)c1=O`: the growth inhibition call is “inactive”.

On to `CO[C@@H]1[C@@H](O[C@@H]2O[C@H](C)[C@@H](O[C@H]3C[C@@](C)(O)[C@@H](O)[C@H](C)O3)[C@H](N(C)C)[C@H]2O)[C@@H](CC=O)C[C@@H](C)[C@@H](O[C@H]2CC[C@H](N(C)C)[C@@H](C)O2)/C=C/C=C/CC(C)OC(=O)C[C@H]1OC(C)=O` (some centres not stated), for which the growth inhibition call is “inactive”.

`C[C@@H]1CN([C@@H](C)CO)C(=O)c2cc(NS(=O)(=O)c3ccc(Cl)cc3)ccc2O[C@@H]1CN(C)Cc1ccc(C(=O)Nc2ccccc2N)cc1`: the growth inhibition call is “inactive”.

On to `Cc1cc(O)cc(=O)[nH]1`, for which the growth inhibition call was “inactive”.

As for `CCC1OC(=O)CC(O)C(C)C(OC2OC(C)C(OC3CC(C)(O)C(O)C(C)O3)C(N(C)C)C2O)C(CC=O)CC(C)C(=O)C=CC(C)=CC1COC1OC(C)C(O)C(OC)C1OC.O=C(O)C(O)C(O)C(=O)O` (configuration not stated), the growth inhibition call was “active”.

In the case of `Cc1noc(C)c1S(=O)(=O)Nc1ccc2c(c1)C(=O)N([C@H](C)CO)C[C@H](C)[C@H](CN(C)S(=O)(=O)c1ccc(F)cc1)O2`, the growth inhibition call was “inactive”.

As to `C=CCNC1=C2C[C@H](C)C[C@H](OC)[C@@H](O)[C@H](C)/C=C(\C)[C@H](OC(N)=O)[C@H](OC)/C=C/C=C(\C)C(=O)NC(=CC1=O)C2=O`, the growth inhibition call is “inactive”.

In the case of `CCC1OC(=O)C(C)C(OC2CC(C)(OC)C(O)C(C)O2)C(C)C(OC2OC(C)CC(N(C)C)C2O)C(C)(O)CC(C)C2NC(COCCOC)OC(C2C)C1(C)O` (configuration not stated), the growth inhibition call was “active”.

Regarding `CN(C)C1CCN(C(=O)c2cnc(-c3noc4cc(-c5ccccc5C(F)(F)F)ccc34)s2)CC1`, the growth inhibition call is “active”.

Consider `CN[C@H](CC(C)C)C(=O)N[C@H]1C(=O)N[C@@H](CC(N)=O)C(=O)N[C@H]2C(=O)N[C@H]3C(=O)N[C@H](C(=O)N[C@H](C(=O)O)c4cc(O)cc(O)c4-c4cc3ccc4O)[C@H](O)c3ccc(c(Cl)c3)Oc3cc2cc(c3O[C@@H]2O[C@H](CO)[C@@H](O)[C@H](O)[C@H]2O[C@H]2C[C@](C)(N)[C@H](O)[C@H](C)O2)Oc2ccc(cc2Cl)[C@H]1O`, for which the growth inhibition call is “active”.

With `O=C(Nc1ccc(Br)cc1)c1ccc(N2C(=O)c3ccc(C(=O)Nc4ccc(Br)cc4)cc3C2=O)cc1`, the growth inhibition call was “inactive”.

With `Cc1ccc(CN)cc1Cl`, the growth inhibition call was “inactive”.

Consider `C[C@H]1CN([C@@H](C)CO)C(=O)c2cc(NS(C)(=O)=O)ccc2O[C@H]1CN(C)C(=O)NC1CCCCC1`, for which the growth inhibition call is “inactive”.

In the case of `O=C(C[C@@H]1CC[C@H]2NC[C@@H](O)COC[C@@H]2O1)NCCN1CCCC1`, the growth inhibition call is “inactive”.

Regarding `C[C@@H](N)c1ccc(F)cc1F`, the growth inhibition call was “inactive”.

On to `C[C@H]1CN([C@@H](C)CO)C(=O)c2cccc(NC(=O)Nc3ccc(C(F)(F)F)cc3)c2O[C@H]1CN(C)C(=O)Nc1ccc(F)cc1`, for which the growth inhibition call is “inactive”.

Consider `COC(=O)[C@H](Cc1ccc(-n2cc(C(=O)NO)nn2)cc1)N1C[C@](C)(OC)O[C@@H](Cc2ccccc2)[C@H]1/C=C/C1CC1`, for which the growth inhibition call was “inactive”.

As for `COc1ccccc1CNC(=O)C[C@H]1CC[C@H]2[C@@H](COC[C@H](O)CN2C(=O)Nc2ccc(Cl)cc2)O1`, the growth inhibition call was “active”.

Regarding `O=C(C[C@@H]1CC[C@@H]2[C@H](COC[C@@H](O)CN2C(=O)c2ccccc2F)O1)N1CCN(c2ccccc2)CC1`, the growth inhibition call is “inactive”.

As for `COc1cccnc1N`, the growth inhibition call was “inactive”.

Take `C[C@H]1CN([C@@H](C)CO)C(=O)c2cccc(NC(=O)Nc3ccc4c(c3)OCO4)c2O[C@@H]1CN(C)C(=O)Nc1ccc(C(F)(F)F)cc1`: the growth inhibition call is “inactive”.

For the compound `C[C@H](CO)N1C[C@H](C)[C@H](CN(C)C(=O)Nc2ccc(C(F)(F)F)cc2)OCc2cnnn2CCCC1=O`, the growth inhibition call is “inactive”.

Consider `CC(C)NC(=O)N(C)C[C@@H]1OCCCC[C@@H](C)Oc2ccc(NS(C)(=O)=O)cc2C(=O)N([C@@H](C)CO)C[C@H]1C`, for which the growth inhibition call was “inactive”.

With `NCC1CCC(N)C(OC2C(N)CC(N)C(OC3OC(CO)C(O)C(N)C3O)C2O)O1` (configuration not stated), the growth inhibition call was “inactive”.

With `CC(C)=CCC[C@]1(C)[C@@H](CC=C(C)C)C[C@]2(CC=C(C)C)C(=O)C(CC=C(C)C)=C(O)[C@@]1(C(=O)C(C)C)C2=O`, the growth inhibition call was “active”.

Take `COc1ccc2c3c([nH]c2c1)[C@@H](CO)N(C[C@]13CCN(CC1)CC1CCCC1)C(=O)Nc1cccc(c1)F`: the growth inhibition call was “inactive”.

On to `C[C@H](CO)N1C[C@H](C)[C@@H](CN(C)Cc2ccc(-c3ccccc3)cc2)Oc2c(NC(=O)c3ccncc3)cccc2C1=O`, for which the growth inhibition call was “inactive”.

Take `CN(CC(=O)O)S(=O)(=O)c1ccc(F)cc1`: the growth inhibition call is “inactive”.

Consider `C[C@@H]1CCCCO[C@@H](CN(C)CC2CCCCC2)[C@@H](C)CN([C@@H](C)CO)C(=O)c2cc(NC(=O)C3CCCCC3)ccc2O1`, for which the growth inhibition call is “inactive”.

Consider `Cc1ccc(NC(=O)Nc2cc(C(F)(F)F)ccc2F)cc1Nc1ccc2c(c1)NC(=O)/C2=C\c1ccc[nH]1`, for which the growth inhibition call was “inactive”.

In the case of `N=C(N)c1ccc(OCCCCCOc2ccc(C(=N)N)cc2)cc1.O=S(=O)(O)CCO.O=S(=O)(O)CCO`, the growth inhibition call is “active”.

On to `CCCCCCCCCC(=O)N[C@H]1[C@H](Oc2c3cc4cc2Oc2ccc(cc2Cl)[C@@H](O[C@@H]2O[C@H](CO)[C@@H](O)[C@H](O)[C@H]2NC(C)=O)[C@@H]2NC(=O)[C@H](NC(=O)[C@@H]4NC(=O)[C@H]4NC(=O)[C@@H](Cc5ccc(c(Cl)c5)O3)NC(=O)[C@@H](N)c3ccc(O)c(c3)Oc3cc(O)cc4c3)c3ccc(O)c(c3)-c3c(O[C@H]4O[C@H](CO)[C@@H](O)[C@H](O)[C@@H]4O)cc(O)cc3[C@H](C(=O)O)NC2=O)O[C@H](CO)[C@@H](O)[C@@H]1O`, for which the growth inhibition call was “active”.

On to `C[C@@H]1CCCCO[C@H](CN(C)C(=O)Nc2cccc3ccccc23)[C@@H](C)CN([C@@H](C)CO)C(=O)c2cc(NC(=O)Nc3ccc(F)cc3)ccc2O1`, for which the growth inhibition call is “inactive”.

Take `CC(=O)OC1(C(C)=O)CCC2C3CC(C)C4=CC(=O)CCC4(C)C3CCC21C` (configuration not stated): the growth inhibition call was “inactive”.

For `C[C@@H]1O[C@@H](O[C@H]2[C@H](Oc3cc(O)c4c(c3)O[C@H](c3ccc(O)cc3)CC4=O)O[C@H](CO)[C@@H](O)[C@@H]2O)[C@H](O)[C@H](O)[C@H]1O`, the growth inhibition call was “inactive”.

As for `Cc1ccc(S(=O)(=O)N(C)C[C@@H]2Oc3ncc(C#CCC(C)C)cc3C(=O)N([C@@H](C)CO)C[C@H]2C)cc1`, the growth inhibition call was “inactive”.

In the case of `C[C@H](CO)N1C[C@H](C)[C@H](CN(C)S(=O)(=O)c2ccccc2)Oc2ccc(NS(C)(=O)=O)cc2C1=O`, the growth inhibition call was “inactive”.

Take `C[C@H](CO)N1C[C@H](C)[C@H](CN(C)C(=O)Nc2ccccc2)Oc2c(NC(=O)Nc3ccc(C(F)(F)F)cc3)cccc2C1=O`: the growth inhibition call was “inactive”.

With `NNCCc1ccccc1.O=S(=O)(O)O`, the growth inhibition call is “inactive”.

Consider `COc1ccc(S(=O)(=O)Nc2ccc3c(c2)C(=O)N([C@@H](C)CO)C[C@H](C)[C@H](CN(C)C(=O)Nc2ccccc2)OCCCC[C@H](C)O3)cc1`, for which the growth inhibition call was “inactive”.

For the compound `COc1cc(O)cc(OC)c1OC`, the growth inhibition call was “inactive”.

On to `OCc1c[nH]c2ccccc12`, for which the growth inhibition call is “inactive”.

With `Cc1cc(C(C)(C)CC(C)(C)C)ccc1OCCOCC[N+](C)(C)Cc1ccccc1.[Cl-]`, the growth inhibition call was “active”.

Turning to `CC=C(C(=CC)c1ccc(O)cc1)c1ccc(O)cc1`, the growth inhibition call is “active”.

For the compound `CO[C@H]1O[C@H](COC(=O)NCCCCCC(=O)NO)[C@@H](OC(=O)Nc2ccccc2)[C@@H]2OC(=O)[C@H](Cc3cccc(Br)c3)C/C=C/C[C@@H](Cc3cccc(Br)c3)C(=O)O[C@@H]12`, the growth inhibition call is “inactive”.

Turning to `Cc1cc(Cl)cc2sc(N(Cc3ccccn3)C(=O)c3ccc(S(=O)(=O)N4CCCC4)cc3)nc12`, the growth inhibition call was “inactive”.

On to `CC1=C(C(=O)O)N2C(=O)[C@@H](NC(=O)[C@H](N)c3ccccc3)[C@H]2SC1`, for which the growth inhibition call is “inactive”.

As for `Cc1noc(C)c1NC(=O)N(C)C[C@@H]1Oc2ccc(NS(=O)(=O)c3cn(C)cn3)cc2CC(=O)N([C@H](C)CO)C[C@H]1C`, the growth inhibition call is “inactive”.

As to `C[C@H](CO)N1C[C@H](C)[C@@H](CN(C)C(=O)CCN2CCCCC2)Oc2ncc(C#CCN(C)C)cc2C1=O`, the growth inhibition call was “inactive”.

Consider `CCNC1CC(N)C(OC2OC(CN)=CCC2N)C(O)C1OC1OCC(C)(O)C(NC)C1O.O=S(=O)(O)O.O=S(=O)(O)O` (configuration not stated), for which the growth inhibition call was “inactive”.

For `O=C(N[C@@H](c1ccccc1)c1ccc2ccccc2n1)C1CCN(CCOc2ccc(Cl)cc2Cl)CC1`, the growth inhibition call was “inactive”.

In the case of `CC(=O)N(C)C[C@@H]1Oc2ncc(C#CC(C)(C)O)cc2C(=O)N([C@@H](C)CO)C[C@@H]1C`, the growth inhibition call is “inactive”.

Take `CC1(C)[C@@H](OC(=O)CCC(=O)O)CC[C@]2(C)[C@H]3C(=O)C=C4[C@@H]5C[C@@](C)(C(=O)O)CC[C@]5(C)CC[C@@]4(C)[C@]3(C)CC[C@@H]12`: the growth inhibition call was “inactive”.

As to `COc1ccc(NC(=O)Nc2ccc3c(c2)C(=O)N([C@@H](C)CO)C[C@@H](C)[C@@H](CN(C)Cc2ccc(C(F)(F)F)cc2)O3)cc1`, the growth inhibition call is “inactive”.

For the compound `C[C@H]1CC[C@@H]2N(C1)C[C@@H]1[C@H]([C@@H](O)[C@H](O)[C@]3(O)[C@H]1C[C@@]14O[C@]5(O)[C@@H](C[C@@H](O)[C@@H]31)[C@]4(C)CC[C@@H]5O)[C@]2(C)O`, the growth inhibition call is “inactive”.

In the case of `CCC1OC(=O)C(C)C(OC2CC(C)(OC)C(O)C(C)O2)C(C)C(OC2OC(C)CC(N(C)C)C2O)C(C)(O)CC(C)CN(C)C(C)C(O)C1(C)O` (configuration not stated), the growth inhibition call was “active”.

Take `COc1ccc(S(=O)(=O)Nc2ccc3c(c2)C(=O)N([C@@H](C)CO)C[C@@H](C)[C@H](CN(C)Cc2ccc(C(F)(F)F)cc2)OCCCC[C@H](C)O3)cc1`: the growth inhibition call is “inactive”.

In the case of `C[C@@H]1CN([C@H](C)CO)C(=O)c2cc(NC(=O)Nc3ccc(C(F)(F)F)cc3)ccc2O[C@@H]1CN(C)CC1CCCCC1`, the growth inhibition call was “inactive”.

In the case of `C[C@@H]1CN([C@H](C)CO)C(=O)Cc2cc(NS(=O)(=O)c3ccccc3)ccc2O[C@H]1CN(C)CC1CC1`, the growth inhibition call is “inactive”.

`Cc1ccc(-c2cnc3c(c2)C(=O)N([C@H](C)CO)C[C@@H](C)[C@H](CN(C)C(=O)Cc2cccnc2)O3)cc1`: the growth inhibition call was “inactive”.

Turning to `COc1ccc(NC(=O)N(C)C[C@H]2Oc3ccc(NC(=O)Cn4cnnn4)cc3C(=O)N([C@H](C)CO)C[C@@H]2C)cc1`, the growth inhibition call was “inactive”.

As to `COc1ccc(S(=O)(=O)N(C)C[C@@H]2Oc3cc(C4=CCCC4)ccc3S(=O)(=O)N([C@@H](C)CO)C[C@@H]2C)cc1`, the growth inhibition call is “inactive”.

For the compound `COc1ccc(S(=O)(=O)N2C[C@@H](O)COC[C@H]3O[C@@H](CC(=O)N[C@H]4CCN(Cc5ccccc5)C4)CC[C@@H]32)cc1`, the growth inhibition call was “inactive”.

With `CCCCc1cc(CCCC)n2nc(-c3ccccc3)cc2n1`, the growth inhibition call was “inactive”.

For the compound `NC(=O)N1C(=O)[C@H]2[C@H](C1=O)[C@H]1C=C(CCCO)[C@@H]2[C@H](c2ccc(CN3CCCC3)cc2)N1Cc1sc2ccccc2c1Cl`, the growth inhibition call was “inactive”.

For the compound `C[C@H]1CN([C@@H](C)CO)C(=O)CCCn2nncc2CO[C@@H]1CN(C)C(=O)Nc1ccc(C(F)(F)F)cc1`, the growth inhibition call was “active”.

On to `COc1cc(N2CCC(N(C)C)CC2)ccc1Nc1ncc(Cl)c(Nc2ccccc2P(C)(C)=O)n1`, for which the growth inhibition call is “inactive”.

With `C[C@@H]1CN([C@H](C)CO)C(=O)c2cc(NC(=O)Nc3ccc(C(F)(F)F)cc3)ccc2O[C@@H]1CN(C)Cc1ccc(C(F)(F)F)cc1`, the growth inhibition call is “inactive”.

`C[C@H](CO)N1C[C@H](C)[C@H](CN(C)Cc2ccccc2)Oc2ccc(NC(=O)Nc3ccc(C(F)(F)F)cc3)cc2C1=O`: the growth inhibition call is “active”.

For the compound `COc1ccc([C@@H](NC(=O)C2CCN(CCOc3ccc(Cl)cc3Cl)CC2)c2ccco2)cc1`, the growth inhibition call is “inactive”.

Take `C[C@H]1c2cccc(O)c2C(=O)C2=C(O)[C@]3(O)C(=O)[C@@H](C(N)=O)C(=O)[C@@H](N(C)C)[C@@H]3[C@@H](O)[C@@H]21`: the growth inhibition call is “active”.

Consider `C[C@@H]1CN([C@@H](C)CO)C(=O)c2cc(NS(=O)(=O)c3cccs3)ccc2O[C@@H]1CN(C)CC1CC1`, for which the growth inhibition call was “inactive”.
